Where “and” joins values, the source holds several entries; their conditions need not be identical. Equal values may be shown once. ± gives the standard deviation of the averaged measurements. In all, about 3,800 compounds were measured (“cell shape (eccentricity) Z-score vs DMSO control”: median about 1.1, lowest 2% from about -4.7 on). Many of the other results were omitted from the sample, so the lowest values are more common in it than they were.
What follows are compounds tested on human monocyte-derived macrophages (M0) (assay: cell shape (eccentricity) Z-score vs DMSO control; higher = more elongated, M2-like morphology). Settings: 20 µM; 24 h; macrophage state: M0 (M-CSF).
Experimental: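 Primary human monocyte-derived macrophages (M-CSF differentiated, pooled from 4 donors, 5000 cells/well in 384-well plates) were treated with each compound at 20 uM for 24 h, then fixed and stained with phalloidin/DAPI and imaged on an Opera Phenix (6 fields, about 1000 cells/well). Cell eccentricity was measured with CellProfiler, and a Z-score (t-test) was computed against 4 DMSO control wells in the same row. Negative values mean round (M1-like) cells and positive values mean elongated (M2-like) cells; the paper's hit cutoffs are Z <= -4 (M1) and Z >= 6 (M2). Scale: negative = round, M1-like.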

| Compound | cell shape (Z-score) |
| --- | --- |
| CC1OC(OC2C(CO)OC(OC(=O)[C@]34CCC(C)(C)CC3C3=CCC5[C@@]6(C)CC[C@H](OC7OC(C)C(OC8OCC(O)(COC9OCC(O)C(OC%10OCC(OC%11OCC(O)(CO)C%11O)C(O)C%10O)C9O)C8O)C(O)C7O)C(C)(C)C6CC[C@@]5(C)[C@]3(C)CC4)C(O)C2O)C(O)C(O)C1O (some centres not stated) | 2.74 |
| C/C=C(/C)C(=O)O[C@H]1C=C(C)C[C@H](OC(=O)c2ccc(O)cc2)C2[C@](O)(C(C)C)CC[C@@]21C (some centres not stated) | -3.37 |
| CC1(C)CC[C@]2(C(=O)O[C@@H]3O[C@H](CO)[C@@H](O)[C@H](O)[C@H]3O)CC[C@]3(C)C(=CCC4[C@@]5(C)C[C@@H](O)[C@H](O)[C@](C)(CO)C5CC[C@]43C)C2[C@@H]1O (some centres not stated) | 1.6 |
| COCc1c(C(C)C)nc(C(C)C)c(/C=C/[C@@H](O)C[C@@H](O)CC(=O)O)c1-c1ccc(F)cc1 | 10.1 ± 0.39 |
| OCc1ccc(-c2ccc(-c3ccc(CO)s3)o2)s1 | -3.3 and -5.19 |
| COc1cc(C)c(C(=O)O[C@H]2[C@@H](OC(C)=O)[C@H](n3ccc(=O)[nH]c3=O)O[C@@H]2CO)c(OC)c1 | 1.91 ± 0.92 |
| CC(C)n1cnc2c(NCc3ccccc3O)nc(NCCCO)nc21 | 3.13 |
| C=C1C(=O)O[C@H]2[C@H]1CC/C(C)=C/CC[C@@]1(C)O[C@@H]21 | -3.88 |
| N=C(N)Nc1ccc(Cl)cc1 | 0.554 |
| CCC[C@H](NC(=O)/C(C#N)=C/c1cccc(Br)n1)c1ccccc1 | -4.73 |
| C[C@@H]1O[C@@H](O[C@H]2[C@H](OC(=O)[C@]34CCC(C)(C)C[C@H]3C3=CCC5[C@@]6(C)C[C@H](O)[C@H](O[C@@H]7O[C@H](C(=O)O)[C@@H](O)[C@H](O)[C@H]7O)[C@@](C)(CO)C6[C@H](O)C[C@@]5(C)[C@]3(C)C[C@H]4O)O[C@@H](CO)[C@@H]2O)[C@H](O)[C@H](O)[C@H]1O[C@@H]1OC[C@@H](O)[C@H](O[C@H]2OC[C@](O)(CO)[C@H]2O)[C@H]1O (some centres not stated) | -10.1 |
| CC1OC(O[C@H]2[C@@H](O)C[C@@]3(C)C(CC[C@]4(C)C3CC=C3[C@@H]5CC(C)(C)CC[C@]5(C(=O)OC5OC(C)C(OC6OCC(OC7OCC(O)C(OC8OCC(O)C(O)C8O)C7O)C(O)C6O)C(O)C5O)CC[C@]34C)[C@]2(C)CO)C(O)C(OC2OC(CO)C(O)C(O)C2O)C1O (some centres not stated) | 0.13 |
| CC(=O)O[C@H]1CC[C@@]2(C)C(C[C@@H](OC(C)=O)[C@]3(C)C2CC[C@@]2(C)[C@H](c4ccoc4)OC(=O)[C@H]4O[C@]423)C1(C)C (some centres not stated) | -2.07 |
| O=C(O)c1cc2cc(OCc3ccccc3)ccc2[nH]1 | 1.63 |
| C=C1CCC2(C(=O)OC3OC(CO)C(O)C(O)C3O)CCC3(C)C(=CCC4C5(C)CC(O)C(OC6OCC(O)C(O)C6OC6OC(CO)C(O)C(O)C6O)C(C)(CO)C5CCC43C)C2C1 (configuration not stated) | 0.275 |
| CCN1C(=CC=Cc2ccc3ccccc3[n+]2CC)C=Cc2ccccc21 | -7.46 |
| O=C(Nc1ccc(C(=O)O)c(O)c1)c1ccccc1 | 1.5 |
| C[C@@H]1O[C@@H](O[C@@H]2[C@@H](O)[C@H](O[C@@H]3[C@@H](O)[C@@H](O)[C@H](O[C@H]4[C@H](OC(=O)[C@]56CCC(C)(C)C[C@H]5C5=CCC7[C@@]8(C)C[C@H](O)[C@H](O[C@@H]9O[C@H](C(=O)O)[C@@H](O)[C@H](O)[C@H]9O)[C@@](C)(CO)C8[C@H](O)C[C@@]7(C)[C@]5(C)C[C@H]6O)O[C@@H](CO)[C@@H]4O)O[C@H]3C)OC[C@H]2O)[C@H](O)[C@H](O)[C@H]1O (some centres not stated) | -6.05 |
| CCC(C)n1ncn(-c2ccc(N3CCN(c4ccc(OC[C@H]5CO[C@](Cn6cncn6)(c6ccc(Cl)cc6Cl)O5)cc4)CC3)cc2)c1=O (some centres not stated) | 0.541 |
| CC1(C)CCC(C)(C)c2cc([C@@H](O)C(=O)Nc3ccc(C(=O)O)cc3F)ccc21 | 5.37 |
| OCC(O)CN1CCN(c2ccccc2)CC1 (configuration not stated) | 2.29 |

| Compound | cell shape (Z-score) |
| --- | --- |
| C[C@H](NC(=O)/C(C#N)=C/c1ccc(O)c(O)c1)c1ccccc1 | -2.26 |
| CC1(C)O[C@@H]2CC3C4CCC5=CC(=O)C=C[C@]5(C)[C@@]4(F)[C@@H](O)C[C@]3(C)[C@]2(C(=O)CO)O1 (some centres not stated) | -2.57 |
| Cc1cc(Nc2nc(N[C@@H](C)c3ncc(F)cn3)ncc2Cl)n[nH]1 | 7.45 |
| CC(=O)O[C@@H]1[C@@H](O)[C@H](C)O[C@@H](Oc2c(-c3ccc(O)cc3)oc3cc(O[C@@H]4O[C@@H](C)[C@H](O)[C@@H](O)[C@H]4O)cc(O)c3c2=O)[C@@H]1O | 1.24 |
| Cc1cc(C(C)(C)CC(C)(C)C)ccc1OCCOCC[N+](C)(C)Cc1ccccc1 | -4.7 |
| CC(=O)N[C@H]1[C@H](O[C@H]2CC[C@@]3(C)C(CC[C@]4(C)C3CC=C3[C@@H]5CC(C)(C)CC[C@]5(C(=O)OC5OCC(O)C(O)C5O)C(O)C[C@]34C)C2(C)C)O[C@H](COC2OCC(O)C(OC3OCC(O)C(O)C3O)C2O)[C@@H](O[C@@H]2O[C@@H](C)[C@H](O)[C@@H](O)[C@H]2O[C@@H]2O[C@@H](C)[C@H](O)[C@@H](O)[C@H]2O)[C@@H]1O (some centres not stated) | -2.27 ± 4.4 |
| O=C(O)CCCc1ccccc1 | 0.59 |
| COc1ccc2c(c1OC)OC[C@@H](c1ccc(OC)c(OC)c1OC)C2 | 2.19 |
| CCCCCCCCc1ccc(CCC(N)(CO)CO)cc1 | -5.98 ± 2.9 |
| CC(=O)OC1C(=O)C2(C)C(O)CC3OCC3(OC(C)=O)C2C(OC(=O)c2ccccc2)C2(O)CC(OC(=O)C(O)C(NC(=O)c3ccccc3)c3ccccc3)C(C)=C1C2(C)C (configuration not stated) | -3.69 |
| CCC(C)C(=O)O[C@H]1C[C@H](O)C=C2C=C[C@H](C)[C@H](CC[C@@H](O)C[C@@H](O)CC(=O)O)C21 (some centres not stated) | -0.754 |
| NCCCCCc1cnc[nH]1 | -0.662 |
| COc1ccc(NC(=O)c2ccc(-c3ccc(-c4noc(C)n4)cc3C)cc2)cc1N1CCN(C)CC1 | -0.626 |
| C=C1C(=O)O[C@@H]2[C@H]3O[C@]3(C)CC/C=C(/C)CC[C@@H]12 | -9.25 |
| COc1cc2nc(N3CCCN(C)CC3)nc(NC3CCN(Cc4ccccc4)CC3)c2cc1OC | 3.25 |
| Cc1c(Cl)cccc1Nc1ccccc1C(=O)O | 1.66 |
| CC1(C)CC[C@]2(C(=O)O)CC[C@]3(C)C(=CCC4[C@@]5(C)CC[C@H](O[C@@H]6OC[C@H](O)[C@H](O)[C@H]6O)[C@@](C)(CO)C5CC[C@]43C)C2C1 (some centres not stated) | -2.37 |
| COc1ccc(/C=C/C(=O)c2ccc(O)cc2O)cc1 | -5.34 |
| C=C1C(=O)O[C@@H]2C[C@H](C)C3C[C@H](O)[C@H](O)[C@@]3(C)C[C@H]12 (some centres not stated) | -2.78 ± 0.67 |
| COc1ccc(C2Oc3cc(OC)ccc3CC2O)cc1 (configuration not stated) | 1.66 ± 1.2 |
| COC1=CC(=O)O[C@@H](/C=C/c2ccccc2)[C@@H]1O | -1.25 |

From the supplement of paper PMC7858590
